Bioassay records deposited in PubChem BioAssay by National Center for Advancing Translational Sciences (NCATS).
Shown are actives, neighbours in structure and some others; about 1.1% of the full set was active somewhere.
RXFP1 agonist – activates the human relaxin receptor RXFP1; HEK293T-RXFP1 cAMP TR-FRET, 30 min; response scale: percent of porcine relaxin response, buffer zero; Q9HBX9; Potency, µM (top dose mostly 57.5 µM), usual class: activators; 0.3% of 370,000 active; active = well fitted activation curve with a large enough effect; inconclusive = small, poorly fitted or top-dose-only effect; note: nearly all actives have a fitted effect of over 60% in size
Target sequence (Q9HBX9 whole entry, looked up): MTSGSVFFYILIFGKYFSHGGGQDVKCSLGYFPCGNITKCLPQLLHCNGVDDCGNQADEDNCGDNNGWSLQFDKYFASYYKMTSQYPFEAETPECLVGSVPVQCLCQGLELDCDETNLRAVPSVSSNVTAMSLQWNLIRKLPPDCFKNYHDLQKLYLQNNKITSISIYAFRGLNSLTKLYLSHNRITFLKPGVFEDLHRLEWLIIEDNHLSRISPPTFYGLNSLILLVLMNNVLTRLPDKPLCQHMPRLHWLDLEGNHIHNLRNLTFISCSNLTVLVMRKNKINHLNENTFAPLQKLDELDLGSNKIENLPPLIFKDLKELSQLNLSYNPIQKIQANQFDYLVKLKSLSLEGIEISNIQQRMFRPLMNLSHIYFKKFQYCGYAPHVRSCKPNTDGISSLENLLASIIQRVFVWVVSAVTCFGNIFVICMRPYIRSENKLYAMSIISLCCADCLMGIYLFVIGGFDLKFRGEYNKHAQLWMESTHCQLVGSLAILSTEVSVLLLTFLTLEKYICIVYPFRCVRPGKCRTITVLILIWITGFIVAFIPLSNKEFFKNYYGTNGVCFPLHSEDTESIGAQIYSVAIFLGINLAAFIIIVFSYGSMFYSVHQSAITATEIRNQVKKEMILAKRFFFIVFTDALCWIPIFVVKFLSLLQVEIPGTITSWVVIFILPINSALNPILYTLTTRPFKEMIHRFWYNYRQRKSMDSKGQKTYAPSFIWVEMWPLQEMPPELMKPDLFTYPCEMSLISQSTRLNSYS
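HEK293 cells stably expressing RXFP1, treated 30 min at 37C with compounds plus PDE4 inhibitor Ro 20174; cAMP measured by HTRF TR-FRET. Normalized to buffer and 29 nM porcine relaxin; EC50 by Hill fit.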
TRPV1 agonist – human TRPV1 agonism. Q8NER1. activation, % at 8.33 µM. 0.19% of 320,000 active. TRPV1-expressing cells, Fluo-8 calcium influx, agonist mode; in the data active = activation above about 80%; inconclusive = between about 30% and that limit
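Fluo-8 calcium influx in TRPV1-expressing cells, kinetic read (ex 480/em 520 nm). Compound added and read 3 min for agonist activity, followed by capsaicin at EC20 final and 2 min further read for enhancement.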
gsp antag – antagonists of gsp mutant (McCune-Albright syndrome); Potency, µM (series often up to 76.9 µM), hits mostly inhibitors; gsp-mutant cells, cAMP HTRF, 30 min; 0.4% of 340,000 active; calls by dose curve; cell line not stated here;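 note: intracellular cAMP measured with PDE inhibitor Ro 20-1724 present during compound exposure; nearly all actives have a fitted effect of over 65% in size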
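Cells in G418 medium, seeded 16-24 h, 37C; buffer exchange to DPBS + 1 mM CaCl2, 0.5 mM MgCl2, 0.05% BSA; cpds in DMSO + […] (300 uM stock), 30 min 37C; HTRF cAMP detection.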
RXFP1 antagonist – RXFP1 (human) relaxin receptor antagonism. 0.59% of 350,000 active. HEK293-RXFP1, relaxin-stimulated cAMP HTRF, 30 min; active compounds read low. activity change, negative = inhibition, % at 57.5 µM;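 active = activity change of -60% or lower, but not beyond a set lower limit; inconclusive = change between -60% and -40%, or beyond the set limit; inactive = change above -40%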
gsp agonist – activates gsp, the McCune-Albright syndrome mutation; 0.13% of 340,000 active; AID 624287; Potency, µM (series often up to 76.9 µM), hits mostly activators; gsp mutant cells, cAMP HTRF, 30 min; active = well fitted activation curve with a large enough effect; inconclusive = small, poorly fitted or top-dose-only effect, or another doubt; inactive = no such curve, though single readings can be large or run the other way; cell line not stated here;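 note: phosphodiesterase inhibitor Ro 20-1724 added with compounds to block cAMP breakdown; nearly all actives have a fitted effect of over 60% in size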
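Cells stably selected in G418 were plated at 2000/well, grown 16-24 hr, then given compounds in DMSO with the PDE inhibitor […] (300 uM solution added) for 30 min at 37C; cAMP was read by HTRF.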
TRPV1 PAM – human TRPV1 potentiation | 0.02% of 320,000 active | TRPV1-expressing cells, Fluo-8 calcium influx, capsaicin EC20 potentiation | Q8NER1 | potentiation, % at 8.33 µM; in the data active = potentiation above about 80%; inconclusive = between about 30% and that limit
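Fluo-8 calcium influx in TRPV1-expressing cells, kinetic read (ex 480/em 520 nm). Compound added and read 3 min for agonist activity, followed by capsaicin at EC20 final and 2 min further read for enhancement.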
Large screens that a line does not name were inactive; ! = not confirmed by another sample.

CC1=NN(C(N)=S)C(=O)C1N=Nc1c(Br)cc(Br)cc1Br (stereo not given)	RXFP1 antagonist -64.3
COc1ccc(C(=O)c2cn(Cc3cccc(C)c3)c3cc4c(cc3c2=O)OCCO4)cc1OC	RXFP1 antagonist -81.5 (no result: TRPV1 agonist, gsp antag, gsp agonist, TRPV1 PAM)
CNC[C@H](O)[C@@H](O)[C@H](O)[C@H](O)CO	none (no result: RXFP1 agonist, TRPV1 agonist, gsp antag, gsp agonist, TRPV1 PAM)
CCC1(C(N)=O)CC2C=CC1C2 (stereo not given)	none (no result: RXFP1 agonist, TRPV1 agonist, TRPV1 PAM)
CCc1cccc(NC(=O)c2ccc(NC(=O)N3CCSc4ncccc43)cc2)c1	none (no result: TRPV1 agonist, gsp antag, gsp agonist, TRPV1 PAM)
COc1ccc(Nc2cc(O)c3ncccc3c2)cc1	none (no result: TRPV1 agonist, gsp antag, RXFP1 antagonist, gsp agonist, TRPV1 PAM)
COc1cc(NC(=O)c2ccccc2[N+](=O)[O-])ccc1NC(=O)c1cc2ccccc2o1	gsp antag 22.4µM (no result: RXFP1 agonist, TRPV1 agonist, TRPV1 PAM)
N#C/C(N=Nc1ccccc1O)=N\Nc1ccccc1O	gsp antag 35µM (no result: RXFP1 antagonist, gsp agonist)
CCOC(=O)Oc1ccc(CCNC(=O)[C@H](CCSC)NC(C)=O)cc1OC(=O)OCC	none (no result: RXFP1 agonist, TRPV1 agonist, gsp antag, gsp agonist, TRPV1 PAM)
CCN(CC)S(=O)(=O)c1cccc(C(=O)NCC2(N3CCOCC3)CCCCC2)c1	none
c1ccc(-c2c(-c3ccccc3)n(Cc3ccco3)c3ncnc(NCCCn4ccnc4)c23)cc1	RXFP1 antagonist -65
COC(=O)c1[nH]c2ccc(Br)cc2c1NC(=O)CN1CCN(C2CCCCC2)CC1	RXFP1 antagonist -63
CC1CCCCN1C(=O)CCNC(=O)Cn1cnc2ccccc2c1=O (stereo not given)	none
Oc1ccc(/C=N/n2c(-c3ccco3)csc2=Nc2cccnc2)c(O)c1	gsp antag inconclusive, RXFP1 antagonist -61.5
CCNc1nc(C)c2cc(Br)c(=O)n(CC)c2n1	RXFP1 agonist inconclusive, gsp agonist 20µM
O=c1[nH]c(SCc2n[nH]c(=S)n2-c2ccccc2)nc2sc3c(c12)CCC3	RXFP1 antagonist -67
COc1cc(/C=C2\SC(=O)NC2=O)ccc1Oc1ccc([N+](=O)[O-])cn1	none
CCOC(=O)C1CCCN(S(=O)(=O)c2c(C)c(C)cc(C)c2C)C1 (stereo not given)	gsp antag 7.08µM
O=C(O)c1cc(-c2ccc(N3CCOCC3)cc2)nn1-c1ccc(F)cc1F	none
CC(CNC(=O)c1ccccc1Cl)NC(=O)c1ccccc1Cl (stereo not given)	none (no result: RXFP1 agonist, TRPV1 agonist, TRPV1 PAM)
O=S1(=O)CCN2C(Cc3ccc(SC(F)F)cc3)=CSC2=N1	gsp antag 32µM, gsp agonist inconclusive
CCCCN(CC)CCNC(=O)c1cc2c(-c3ccc(Cl)cc3)nn(C)c2s1	RXFP1 antagonist -104!, gsp agonist inconclusive
Cc1ccc(S(=O)(=O)Nc2ccccc2N=Cc2c(F)c(F)c(F)c(F)c2F)cc1	none (no result: RXFP1 agonist, TRPV1 agonist, TRPV1 PAM)
O=C(CNS(=O)(=O)c1ccc(Br)cc1)N1CCN(Cc2ccccc2)CC1	none
CC1=NN(C(N)=S)C(=O)C1N=Nc1c(C)cc(C)cc1C (stereo not given)	none
O=S(=O)(Nc1ccc2c3c(cccc13)CC2)c1ccc(F)cc1	TRPV1 agonist inconclusive
COc1ccc(-c2cc(C(F)F)n3ncc(C(=O)Nc4cc(C)on4)c3n2)cc1	TRPV1 agonist 84.7, gsp antag inconclusive
CCOc1cc(/C=C2\SC(=O)N(c3ccc(O)cc3)C2=O)ccc1O	gsp antag 31.6µM
O=C1c2cccc3c([N+](=O)[O-])ccc(c23)C(=O)N1Cc1cccnc1	RXFP1 antagonist -77
COCCNC(=O)c1cccc(OC2CCN(Cc3ccc(F)cc3OC)CC2)c1	none
O=C(OCc1cccc([N+](=O)[O-])c1)c1cnccn1	RXFP1 agonist 22µM, gsp agonist 5.6µM
CC(C)[C@H](NC(=O)OC(C)(C)C)c1nnc(SCC(=O)Nc2ccc(Br)cc2)o1	gsp antag 35µM
Cc1ccc2nc(N3C(=O)C(O)=C(C(=O)c4cc5ccccc5o4)C3c3cccs3)sc2c1 (stereo not given)	none
O=C(/C=C/c1ccc(-c2ccccc2[N+](=O)[O-])o1)c1ccco1	gsp antag inconclusive, RXFP1 antagonist -64
CCN(Cc1ccccc1)S(=O)(=O)c1ccc2c(c1)NC(=O)CS2	RXFP1 antagonist -72, gsp agonist inconclusive
CC(=O)Oc1c(C)cc(Cl)cc1C(=O)Nc1ccc([N+](=O)[O-])cc1Cl	gsp antag 3.55µM
CN(C(=O)c1ccc(S(=O)(=O)N2CCCCC2)cc1)C1CCS(=O)(=O)C1 (stereo not given)	none
CC(OC(=O)Cn1cnc2ccccc2c1=O)C(=O)NCc1ccccc1 (stereo not given)	none
COc1ccc2[nH]c3c(=O)n(CCCC(=O)NC4CCCCC4C)c(=S)[nH]c3c2c1 (stereo not given)	RXFP1 antagonist -66
CC(C)Sc1ccc(C(=O)Nc2ccc(F)cc2F)cn1	TRPV1 agonist 85
Cc1cc(C)c(S(=O)(=O)N2CCN(S(=O)(=O)N3CCCCCC3)CC2)c(C)c1	none
Cc1ccc(Cn2c(C)c3cnn(CC(=O)N4CCN(c5cc(C)ccc5C)CC4)c(=O)c3c2C)cc1	none (no result: TRPV1 agonist, gsp antag, gsp agonist, TRPV1 PAM)
O=C(Nc1ccccc1Cl)c1sc2cccc(Cl)c2c1Cl	none (no result: TRPV1 agonist, gsp antag, gsp agonist, TRPV1 PAM)
O=C(Nc1ccc2oc(-c3cc(Br)ccc3Cl)nc2c1)c1cc2ccccc2o1	RXFP1 agonist 20µM (no result: TRPV1 agonist, gsp antag, gsp agonist, TRPV1 PAM)
O=C(NCc1ccccn1)c1ccc(Cn2c(=S)[nH]c3ccccc3c2=O)cc1	RXFP1 antagonist -77.5
CN(CC(=O)Nc1ccc(S(=O)(=O)N2CCCC2)cc1)Cc1c(F)cccc1Cl	none
Cc1cc(NC(=O)CSc2nc3ccsc3c(=O)n2CCCC(=O)NCCc2ccccc2)no1	RXFP1 antagonist -79
CCOC(=O)[C@H]1[C@H]2COc3ccc(OC)cc3[C@@H]2N2C(=O)c3ccc(Cl)cc3NC(=O)[C@@]12C	TRPV1 agonist 90.2, TRPV1 PAM inconclusive (no result: RXFP1 antagonist)
CCn1c(SCC(=O)Nc2ccc(NC(C)=O)cc2)nc2c1c(=O)n(C)c(=O)n2C	RXFP1 agonist 15.8µM
CCOC(=O)c1sc(=NC(=O)c2ccc(C)cc2)n(C)c1C	none
O=[N+]([O-])c1cc([N+](=O)[O-])c2oc(-c3ccccc3)c(Br)c2c1O	RXFP1 antagonist -113
Cc1ccc(NC(=O)c2sc3nc(N4CCOCC4)c4c(c3c2N)CCCC4)cc1	gsp agonist inconclusive (no result: RXFP1 agonist, TRPV1 agonist, gsp antag, TRPV1 PAM)
CCn1c(SCC(=O)N2CCCC2)nc2c1c(=O)n(C)c(=O)n2C	gsp agonist 8.91µM
Cc1cc(C)cc(N2Cc3ccccc3C2)c1	none
CSCCC(NC(=O)c1ccco1)C(=O)N(C)CC(=O)Nc1ccccc1Br (stereo not given)	gsp agonist inconclusive
COc1cc(/C=C(/C#N)c2ccc(F)cc2)ccc1OCc1ccc(C(=O)O)o1	gsp antag 40µM
